NSD2 inh: inhibitors of human histone methyltransferase NSD2; actives 0.54% (n = 310,000); NSD2 peptide methylation, AlphaScreen, 120 min; O96028; AID 743445; inhibition, % at 12.5 µM; in the data active = inhibition above about 50%
CDK5 inh: inhibitors of human CDK5/p35 kinase | inhibition, % at 10 µM | Q00535+Q15078 | Recombinant CDK5/p35, ADP-Glo luminescence, 60 min | actives 0.01% (n = 330,000);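 active = highest replicate inhibition of at least 50% and at least 75% of replicates reaching 50%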;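 note: plate controls were DMSO neutral control for no effect and GW8510 at 10 µM for full effect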
Mot1-301 SUMO: inhibitors of SUMOylation pathway: yeast Mot1-301 growth rescue; S. cerevisiae Mot1-301 growth rescue, ATP luminescence, 38.5C; percent above DMSO median, 100 means doubled; growth rescue, % at 18.8 µM; actives 1% (n = 320,000);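 active = every valid replicate shows activation above 250% relative to neutral control wells; inactive = the rest, any valid replicate at or below 250%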;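 note: OY570 slx delta 5 strain wells were the positive control but not used for scaling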
ALR H2O2 inh: human ALR oxidase inhibition via reduced H2O2 | P55789 | inhibition, % (test concentration not listed) | actives 3.8% (n = 290,000) | purified ALR, DTT oxidation, H2O2 HRP-luminol luminescence | AID 485317;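 active = mean replicate inhibition above about 79%, with every replicate also reaching it, limit read from the data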
N-glyco inh: N-linked glycosylation inhibition. actives 0.23% (n = 360,000). D54 ERlucT glycosylation luciferase reporter, 24 h; percent of 100 nM tunicamycin response. reporter increase, % at 12.5 µM;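 active = mean luciferase reporter signal, scaled so untreated is 0 and the glycosylation-blocking control 100, at or above a set limit in every replicate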;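 note: luciferase carries N-glycosylation sites so blocking glycosylation raises the light; 0% = median of neutral control wells and 100% = median of 100 nM tunicamycin wells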
Casp6 inh: blocks human caspase-6 cleavage activity; P55212; actives 0.53% (n = 350,000); purified caspase-6, Z-VEID-R110 cleavage fluorescence; AID 686996; inhibition, % at 12.5 µM;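 active = mean inhibition across replicates at least about 35%, with every replicate also reaching that limit, limit read from the data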;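 note: 0% = median of neutral control wells and 100% = no fluorescence left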
An asterisk follows results filed as active; i = inactive; nt = no result shown; + = active, no number. This is a sample that favours compounds with a hit; in the whole collection about 3.9% have one here.

SMILES	NSD2 inh	CDK5 inh	Mot1-301 SUMO	ALR H2O2 inh	N-glyco inh	Casp6 inh
CCOC(=O)c1c(CSc2ccccc2)n(C)c2cc(Br)c(O)c(CN(C)C)c12	15	-1	-14	84*	-2	-4
Cc1noc(C)c1S(=O)(=O)Nc1ccc2c(c1)C(=O)N([C@@H](C)CO)C[C@H](C)[C@H](CN(C)C)OCCCC[C@@H](C)O2	nt	nt	nt	nt	nt	0
CC(=O)N(C)c1ccc(N=Cc2cc3c(cc2[N+](=O)[O-])OCO3)cc1	nt	0	6	22	6	36*
C[C@@H]1CN([C@H](C)CO)C(=O)Cc2cc(NS(C)(=O)=O)ccc2O[C@@H]1CN(C)C(=O)Nc1ccc(C(F)(F)F)cc1	nt	nt	nt	nt	nt	0
COC(=O)c1sc(S(=O)(=O)NCCCN(C)C)c(C(=O)OC)c1C	1	-4	35	-5	-1	-2
COC(=O)C1CSc2[nH]c(=O)sc2C1c1ccc(OC)c(OC)c1 (stereo unspecified)	-4	8	-8	30	2	nt
COc1ccc(S(=O)(=O)N2CCCCN3[C@H](CO)[C@@H](c4ccc(C#CC5CC5)cc4)[C@@H]3C2)cc1	nt	nt	nt	nt	nt	1
CC1CN(C(=O)C(C)Sc2nc3ccccc3s2)CC(C)O1 (stereo unspecified)	1	1	-6	99*	-1	nt
COc1ccc(CCNC(=O)CSc2nc(O)c(CC(C)C)c(=O)[nH]2)cc1OC	2	-1	8	98*	1	nt
CCc1c(C)nc2c(C#N)c[nH]n2c1=O	1	0	i	98*	3	1
O=C(O)CCNc1ccc(NCCC(=O)O)c2c1C(=O)c1ccccc1C2=O	56*	2	3	99*	-4	70*
Cc1ccc(CNc2ccc3c(c2)OCO3)cc1	nt	0	-23	-15	5	nt
COc1ccc(N2CCN(C(CNC(=O)C(=O)NCCc3c[nH]c4ccccc34)c3ccco3)CC2)cc1 (stereo unspecified)	-4	2	7	8	-4	nt
COCC(C)N=C1NN=C(c2ccc(NC(C)=O)cc2)CS1 (stereo unspecified)	-4	-1	-3	98*	1	2
Cn1c(SCC(=O)Nc2nncs2)nnc1C1CC1	7	-1	-9	5	3	36*
CCOC(=O)N1CCN(C(=O)CSCC(=O)Nc2nc(-c3ccc(C)cc3)cs2)CC1	nt	-2	-5	99*	1	1
Cc1ccc(NCCC(=O)c2cccs2)cc1	13	2	-19	99*	-3	0
CC(=O)C1=C(O)C(=O)N(c2ccc(O)cc2)C1c1ccc([N+](=O)[O-])cc1 (stereo unspecified)	-3	0	-9	82*	3	3
Cc1ccc(NC(=O)CSCC(=O)N(C)CC(=O)Nc2cccc(F)c2)cc1	32	1	-13	99*	2	0
Cc1ccc(S(=O)(=O)N[C@@H]2CC[C@@H](CC(=O)N3CCc4ccccc4C3)O[C@@H]2CO)cc1	nt	nt	nt	nt	nt	1
CN(c1ccccc1)S(=O)(=O)c1ccc(C(=O)Nc2nnc(C3=COCCO3)o2)cc1	-7	0	-4	98*	3	22
Cc1snnc1C(=O)NC(=S)Nc1ccccc1	5	1	25	92*	1	16
Cc1ccc2c(c1)c1c3n2CCN(C(=O)C2CC2)C3CCC1 (stereo unspecified)	nt	2	-3	-26	1	4
CCN1CCN(C(=O)c2cc3c(-c4ccc(Cl)cc4)nn(C)c3s2)CC1	nt	1	16	98*	5	-1
CC(C)(C)OC(=O)COc1cccc(C(=O)CCN2CCOCC2)c1	nt	nt	nt	nt	nt	-1
SMILES	NSD2 inh	CDK5 inh	Mot1-301 SUMO	ALR H2O2 inh	N-glyco inh	Casp6 inh
C[C@H](NC(=O)OC(C)(C)C)c1nnc(SCC(=O)Nc2cccc(Cl)c2)o1	24	0	1	96*	1	7
CCCOc1ccc(Cl)cc1CNc1ccccc1	-1	-1	217	98*	-3	nt
O=S(=O)(Nc1ccc(Nc2ccccc2)cc1)c1ccc(F)cc1	nt	3	9	98*	-1	1
O=C(CSc1n[nH]c(-c2cccs2)n1)N1CCOCC1	-1	0	0	0	2	1
CCCn1c(SCC(=O)Nc2ccc(Cl)cc2F)nc(O)cc1=O	-2	-1	-7	99*	5	1
CC1(C)CC(=O)C(C=NCCc2ccc(O)cc2)=C(O)C1	nt	1	-4	96*	1	nt
CN1C(=O)c2cc(NC(=O)c3ccno3)ccc2OC[C@H]2O[C@@H](CC(=O)NC3Cc4ccccc4C3)CC[C@@H]21	nt	nt	nt	nt	nt	3
Cc1ccc(-c2nn3c(C)nnc3c3ccccc23)cc1S(=O)(=O)NC(C)(C)CO	0	2	-9	-14	39*	13
CCOC(=O)c1[nH]c2ccccc2c1NC(=S)Nc1cccc(C)c1	nt	0	-3	98*	-1	2
CC(=O)/C(=N/Nc1ccccc1)N1CCOCC1	-1	1	149	99*	0	nt
O=C(C[C@@H]1C=C[C@H](NC(=O)Nc2ccc(C(F)(F)F)cc2)[C@@H](CO)O1)NCc1ccccn1	nt	nt	nt	nt	nt	2
CCC(=O)N1[C@@H]2c3cccc(=O)n3C[C@H]1[C@H](CO)[C@H]2C(=O)NCc1ccccc1	nt	nt	nt	nt	nt	1
O=C1C(=O)N(CCO)C(c2ccccc2[N+](=O)[O-])/C1=C(\O)c1ccccc1 (stereo unspecified)	2	0	-7	-10	3	5
CC(C)CC#Cc1ccc2c(c1)O[C@@H](CN(C)S(C)(=O)=O)[C@H](C)CN([C@H](C)CO)S2(=O)=O	nt	nt	nt	nt	nt	1
O=C1CCCC2=C1C(c1ccc(O)c(Br)c1)C1=C(CCCC1=O)N2c1ccccc1	3	-3	+	6	-4	-1
COc1ccccc1N1CCN(CC(O)COCCOc2ccc(Br)cc2)CC1 (stereo unspecified)	7	0	-6	nt	-2	-1
CCN(CC)S(=O)(=O)c1cccc(-c2cn3cccnc3n2)c1	-3	0	7	99*	-2	-5
Cc1cccc(N2CCN(C(=O)CN3C(=O)NC(C)(C4CC4)C3=O)CC2)c1C (stereo unspecified)	0	2	nt	nt	-2	-2
COCCN(C(=O)COC(=O)CSc1ccccc1)c1c(N)n(Cc2ccccc2)c(=O)[nH]c1=O	0	0	356*	nt	2	-2
C[C@H](CO)N1C[C@H](C)[C@H](CN(C)C(=O)CCCN(C)C)OCCCC[C@H](C)Oc2ccc(NC(=O)CCC(F)(F)F)cc2C1=O	nt	nt	nt	nt	nt	0
O=C(NCC1CCCO1)c1ccc2c(c1)N(Cc1ccc(F)cc1)CCS2 (stereo unspecified)	20	-2	-5	99*	-1	3
COc1cccc(-c2ccc3n(c2=O)C[C@H]2[C@H](CO)[C@@H](C(=O)N(C)C)[C@@H]3N2CC2CC2)c1	nt	nt	nt	nt	nt	-1
CCOC(=O)CSc1nc(N)c(C(=O)Nc2ccc(N(C)C)cc2)s1	3	1	8	88*	-3	nt
